Assay outcomes from PubChem.
DNA Pol III inh: qHTS Assay for Inhibitors of DNA Polymerase III Holoenzyme System; hit rate 0.25% among 71,000; Potency, µM (doses to about 57.1 µM), inactives show at the highest dose activity change, negative = inhibition; AID 603, 2007; reconstituted DNA polymerase III holoenzyme replication, biochemical
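Reconstituted *E. coli* holoenzyme (0.35 nM Pol III, 1 nM beta, 154 nM SSB, 2 nM primase) was preincubated with compound for 15 min at RT. Synthesis on 1.4 nM ssM13Gori ran 35 min, then was stopped with PicoGreen/EDTA and read as dsDNA fluorescence.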
ERK AVP inh: qHTS Assay for Inhibitors of the ERK Signaling Pathway using a Homogeneous Screening Assay; HEK293-V1b, vasopressin-stimulated pERK AlphaScreen; Potency, µM (series often up to 57.5 µM), without a hit: at the top dose activity, negative = inhibition, hits mostly inhibitors; hit rate 0.99% among 72,000; note: nearly all actives have a fitted effect of over 55% in size
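Overnight-seeded V1b-HEK293 cells in 1% FBS got compound, then vasopressin (25 nM final, 5 min, 37C), then lysis buffer. AlphaScreen detection of phospho-ERK; activity normalized to basal and full-stimulation controls.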
ALOX15 inhib: qHTS Assay for Inhibitors of 15-hLO (15-human lipoxygenase) | Potency, µM (highest dose often 57.1 µM), inactives show at the top dose activity change, negative = inhibition, most hits filed as inhibitors | AID 887, 2007 | hit rate 1.4% among 74,000 | purified 15hLO-1, xylenol orange hydroperoxide absorbance; note: nearly all actives have a fitted effect of over 55% in size
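40 nM 15hLO-1 + cpd, 15 min RT; start w/ 50 uM AA (final), 6 min RT; stop/detect w/ 200 uM XO + 300 uM Fe(II) in 50 mM H2SO4, 30 min; A573/A405. Buffer 25 mM Hepes pH 7.5, 0.01% Triton X-100. No-enzyme wells as negative control.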
Luciferase inh: qHTS Assay for Inhibitors of Firefly Luciferase | AID 411, 2009 | purified firefly luciferase, luminescence, 8 min | hit rate 2.2% among 72,000 | Potency, µM (highest dose often 57.1 µM), for inactives: at the highest dose activity change, negative = inhibition, hits mostly inhibitors; note: nearly all actives have a fitted effect of over 40% in size
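Compounds were tested as concentration series (qHTS) against purified P. pyralis luciferase with luciferin and 10 uM ATP in 50 mM imidazole pH 7.2, 50 mM KCl, 7 mM MgCl2, 0.01% Tween 20, 0.05% BSA. Luminescence was read after 8 min at ambient temperature.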
Tau filament bind: qHTS Assay for Tau Filament Binding; Microtubule-associated protein tau (Homo sapiens), P10636; hit rate 2% among 71,000; recombinant tau filaments, thioflavin S fluorescence, 15 h; filaments grown with octadecylsulfate alongside compound; Potency, µM (series often up to 57.1 µM), for inactives: top-dose activity change, negative = inhibition;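 note: actives lower thioflavin S fluorescence by blocking filaments or displacing dye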
Target sequence (P10636 whole entry, looked up): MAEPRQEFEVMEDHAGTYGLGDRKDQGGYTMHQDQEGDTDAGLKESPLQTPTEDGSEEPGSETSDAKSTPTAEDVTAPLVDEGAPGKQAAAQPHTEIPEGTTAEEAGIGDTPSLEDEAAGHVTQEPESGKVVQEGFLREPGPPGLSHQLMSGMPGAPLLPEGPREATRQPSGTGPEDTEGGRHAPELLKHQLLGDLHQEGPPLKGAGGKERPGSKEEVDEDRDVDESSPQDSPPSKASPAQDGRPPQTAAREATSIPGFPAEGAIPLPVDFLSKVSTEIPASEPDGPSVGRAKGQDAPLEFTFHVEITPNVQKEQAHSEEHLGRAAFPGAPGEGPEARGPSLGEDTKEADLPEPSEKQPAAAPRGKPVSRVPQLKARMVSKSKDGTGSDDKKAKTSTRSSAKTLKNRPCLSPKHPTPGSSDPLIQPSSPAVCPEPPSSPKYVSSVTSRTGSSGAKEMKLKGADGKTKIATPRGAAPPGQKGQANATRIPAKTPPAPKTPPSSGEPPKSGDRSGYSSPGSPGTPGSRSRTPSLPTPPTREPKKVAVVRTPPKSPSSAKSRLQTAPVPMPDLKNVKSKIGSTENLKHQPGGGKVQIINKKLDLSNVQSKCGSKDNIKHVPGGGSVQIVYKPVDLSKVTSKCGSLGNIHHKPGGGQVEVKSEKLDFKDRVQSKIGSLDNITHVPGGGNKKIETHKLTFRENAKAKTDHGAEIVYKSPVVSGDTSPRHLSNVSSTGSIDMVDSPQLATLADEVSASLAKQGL
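Quantitative HTS: thioflavine S signal from ODS-induced tau filaments, excited at 450 nm, emission 510 nm. Conditions: 1 uM tau, 30 uM ODS, 15 h at 37 C, pH 7.4.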
Bst PK mod: Pyruvate Kinase. purified pyruvate kinase, luminescence ATP production; ribose 5-phosphate activator present at AC10. hit rate 1.2% among 51,000. Potency, µM; in the data active = potency below about 11 µM; inconclusive = mostly about 12 µM to 25 µM;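 the screen sought inhibitors and activators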;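 note: scaled between full activation by ribose 5 phosphate and full inhibition by luteolin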
An asterisk follows results filed as active; i = inactive; ? = inconclusive; · = not tested or not shown; [ ] = remark or other dose. Most compounds without a hit are left out; they make up all but 6% or so of the library. Unless noted, calls come from the whole dose curve; as a rule, active = well fitted curve in the direction sought with a large enough effect; inconclusive = small, poorly fitted or top-dose-only effect, or another doubt; inactive = no such curve, though single readings can be large; an effect the other way counts as inactive or inconclusive. Unless noted, % is set by controls: 0 for no effect and ±100 for the full control effect; potency is the fitted concentration of half-maximal effect.

SMILES	DNA Pol III inh	ERK AVP inh	ALOX15 inhib	Luciferase inh	Tau filament bind	Bst PK mod
CCN(CCCNC(=O)C1CCN(S(=O)(=O)c2cccc3nonc23)CC1)Cc1ccccc1	-2%	-5%	-7%	2%	20µM*	>57
O=C1C(=C2CCCCC2)SC(=S)N1Cc1ccco1	1%[11.4 µM]	-9%	4µM*	0%	-24%[11.4 µM]	·
Cn1c(SCc2nc3ccccc3c(=O)[nH]2)nnc1-c1ccco1	-4%	-10%	2%	3%	-8%	>57
CC(=O)c1cc2c(cc1O)OC(C)(C)C=C2	·	2%	-3%	·	·	·
N#Cc1cccc(-c2nc3cnc(Oc4cccc(Cl)c4)nc3n(C3CC3)c2=O)c1	-3%	?	-2%	0%[11.4 µM]	10µM*	·
O=C1[C@@H]2[C@@H](C(=O)N1c1ccc(OCc3ccccc3)cc1)[C@@H]1c3ccccc3[C@@H]2[n+]2ccccc21	2%[11.4 µM]	-14%[11.5 µM]	-1%[11.4 µM]	1%[11.4 µM]	-16%[11.4 µM]	·
C[N+](C)(C)CCCSc1nc2ccccc2[nH]1	6%[11.4 µM]	-12%[11.5 µM]	6%[11.4 µM]	2%[11.4 µM]	1%[11.4 µM]	·
COC(=O)C1=C(C)N=c2s/c(=C/c3ccoc3)c(=O)n2C1c1ccccc1 (configuration not stated)	0%	-30%	?	-1%	-11%	>57
Nc1c(C(=O)OCC2CCCO2)c2nc3ccccc3nc2n1-c1ccc2c(c1)OCCO2 (configuration not stated)	2%	20µM*	-18%	-11%	-2%	>57
N#Cc1sc2nc(-c3ccccc3)cc(-c3ccco3)c2c1N	-2%	-24%	4µM*	-10%	2.5µM*	?
CCOC(=O)c1cnc2c(C#N)c(C)nn2c1-c1ccccc1	-6%	-3%	?	4%	16µM*	·
CNc1oc(Cc2cccc3ccccc23)nc1C#N	-5%	-4%	-16%	2%	3%	?
O=C(OCc1nc2ccccc2s1)C1CCN(S(=O)(=O)c2cccs2)CC1	-5%	-1%	0%	32µM*	8%	>57
CC(=O)O[C@](C)(CCC=C(C)C)C1CC=C(C)CC1 (some centres not stated)	·	13%	13µM*	·	·	·
Cn1c(-c2ccccc2)cnc1SCc1nc2ccccc2c(=O)[nH]1	-9%	-29%	3%	5µM*	0%	i
COc1cccc(-c2nc(NCC3CCCO3)c3ccccc3n2)c1O (configuration not stated)	·	·	·	1%[25.5 µM]	·	·
CCc1ccc(N2CSC3=C(C#N)C(c4cccs4)CC(=O)N3C2)cc1 (configuration not stated)	-4%	-12%	?	-20%	?	>57
Nc1nnc(SCc2ccc(F)cc2Cl)s1	-6%	-20%	?	1%	20µM*	>57
CCOC(=O)C(C(=O)OCC)c1cc(Br)c2noc3c2c1C(=O)c1ccccc1-3	-8%	25µM*	-19%	-19%	2µM*	>57
CN(C)CCCN1c2ccc(O)cc2Sc2ccc(Cl)cc21	-6%[11.4 µM]	-5%[11.5 µM]	-13%[11.4 µM]	1%[11.4 µM]	3.2µM*	·
C=CCn1c(SCC(=O)NCCCC)nc2scc(-c3ccco3)c2c1=O	-7%	19%	5µM*	-11%	148%	>57
CCCn1c(C)cc(C(=O)CN2C(=O)c3ccccc3C2=O)c1C	-6%	19%	2%	16µM*	1%	·
COC(=O)Nc1nc2c(C)cccc2s1	1%	-6%	-14%	1%	0%	>57
C=C(C)C(O)/C=C/c1ccc(Br)cc1 (configuration not stated)	·	-3%[11.5 µM]	-17%[11.4 µM]	·	·	·
COc1ncc2nc(-c3ccc(F)cc3)c(=O)n(-c3ccccc3)c2n1	-2%	?	-3%	1%[11.4 µM]	-5%	·
SMILES	DNA Pol III inh	ERK AVP inh	ALOX15 inhib	Luciferase inh	Tau filament bind	Bst PK mod
COc1ccc(N2CCN(C(=O)CSc3ncccc3-c3nc4ccccc4[nH]3)CC2)cc1	-3%	-20%	-10%	13µM*	?	·
O=C(O)[C@@H]1CCCN1Cc1c[nH]c2ccccc12	-2%[11.4 µM]	-7%[11.5 µM]	-2%[11.4 µM]	0%[11.4 µM]	5%[11.4 µM]	·
CC(C)Oc1cc(O)c2c(=O)c(-c3ccc(O)cc3)coc2c1	3%	-12%	-22%	13µM*	34%	·
S=C(S)NCCN1CCNCC1	-2%[11.4 µM]	8%[11.5 µM]	6%[11.4 µM]	-1%[11.4 µM]	1%[11.4 µM]	·
O=c1cc(-c2ccc(O)c(O)c2)oc2cc(O[C@@H]3O[C@@H](CO)[C@@H](O)[C@@H](O)[C@H]3O)cc(O)c12	1µM*	·	·	-2%[11.4 µM]	?	·
CCC(CC)c1nnc(NC(=O)c2c(-c3ccccc3)noc2C)s1	-1%	10%	-16%	2%	-10%	·
COC(=O)c1ccc2c(c1)N(Cc1nc(-c3cccc(Cl)c3)oc1C)C(=O)C1CCCN21 (configuration not stated)	-2%	?	13µM*	1%	21%	>57
CCC(C)(C)n1nnnc1CN(Cc1ccco1)Cc1cc2cc3c(cc2[nH]c1=O)OCO3	-2%	?	0.0079µM*	3%	41%	>57
COc1ccc(NC(=O)Nc2ccc(OCC(=O)N3CCOCC3)cc2)cc1OC	-5%[11.4 µM]	-23%	-3%[11.4 µM]	13µM*	7%[11.4 µM]	·
COc1ccc(-c2ccc3c(n2)CCCN3C[C@H](O)CN2CCCc3nc(-c4ccc(Br)cc4)ccc32)cc1	·	0%[11.5 µM]	-7%[11.4 µM]	-2%[11.4 µM]	·	·
O=C(CSc1ccc(-c2ccc(F)cc2)nn1)N1CCCCC1	-7%	-19%	-5%	-4%	0%	>11
Cc1cc(O)c(C(C)C)cc1CN1CCCCC1	-10%[11.4 µM]	?	-2%[11.4 µM]	1%[11.4 µM]	10%[11.4 µM]	·
O=C(Nc1ccc(F)c(F)c1)c1ccc(F)c(S(=O)(=O)N2CCOCC2)c1	6%	-3%	4%	0%	-5%	>57
COc1cc(NC(=O)c2csc3c2CCCC3)ncn1	0%	7%	0%	13µM*	21%	>57
COCCNC(=O)c1csc2c1CCCC2	0%	12%	4%	-1%	1%	>57
CCC(=O)Nc1cccc(-c2nnc(SCC(=O)NCc3ccco3)n2C)c1	·	·	·	1%[25.5 µM]	·	>26
COc1ccccc1N1CCN(c2nc3ccccc3nc2C(C#N)C(=O)OC(C)C)CC1 (configuration not stated)	-4%	?	-8%	4%	7.9µM*	>57
CCOC(=O)[C@@H](O)Cc1cnc2ccccc2n1	-3%[11.4 µM]	-14%[11.5 µM]	-1%[11.4 µM]	-1%[11.4 µM]	5µM*	·
Nc1c(O)cccc1C(=O)C[C@@H](N)C(=O)O	-8%[25.6 µM]	-1%[25.7 µM]	-11%[25.6 µM]	2%[25.5 µM]	4%[25.6 µM]	·
Cc1nc2cnc(Nc3ccccc3)nc2n(CCc2ccccc2)c1=O	-3%	-5%	2%	-7%[11.4 µM]	-19%	·
